Screening results (PubChem)
LmPK inhibitor – inhibitors of Leishmania mexicana pyruvate kinase; AID 1721; 290,000 tested, 0.37% active; Potency, µM (titrated, usually from 57.5 µM), inactives show top-dose activity change, negative = inhibition, usual class: inhibitors; purified LmPK, Kinase-Glo ATP luminescence, 1 h; further: potency means the concentration at half of the fitted maximal effect; on the % scale 0 is the no-effect control and ±100 the full control effect
Target sequence (Q27686 whole entry, looked up): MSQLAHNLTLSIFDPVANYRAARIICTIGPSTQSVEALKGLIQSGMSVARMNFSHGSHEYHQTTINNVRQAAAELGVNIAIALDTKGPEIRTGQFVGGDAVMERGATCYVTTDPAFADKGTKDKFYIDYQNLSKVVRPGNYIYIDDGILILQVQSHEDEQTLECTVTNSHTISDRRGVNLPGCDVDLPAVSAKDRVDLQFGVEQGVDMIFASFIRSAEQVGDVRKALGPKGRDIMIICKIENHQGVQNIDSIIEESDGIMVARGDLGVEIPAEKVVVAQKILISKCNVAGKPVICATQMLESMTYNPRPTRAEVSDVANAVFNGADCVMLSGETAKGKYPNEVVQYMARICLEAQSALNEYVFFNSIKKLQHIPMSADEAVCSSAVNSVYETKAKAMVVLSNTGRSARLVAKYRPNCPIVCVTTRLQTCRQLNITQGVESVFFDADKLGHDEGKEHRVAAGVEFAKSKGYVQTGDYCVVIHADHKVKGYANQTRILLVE
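Screened at intermediate enzyme activity to detect both inhibitors and activators: LmPK at 0.1 nM, with a 0.5 nM enzyme column as activation reference. PEP 0.5 mM, ADP 0.1 mM; ATP detected by luminescence after 1 h.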
FBPA Giardia inh – blocks Giardia fructose-bisphosphate aldolase activity; A8B2U2; purified Giardia FBPA; Potency, µM (series often up to 59.6 µM), without a hit: at the highest dose activity, negative = inhibition, hits mostly inhibitors; 290,000 tested, 0.71% active; AID 2451; further: potency means the concentration at half of the fitted maximal effect; on the % scale 0 is the no-effect control and ±100 the full control effect; nearly all actives have a fitted effect of over 55% in size
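Giardia FBPA (40 nM reagent) was preincubated 10 min at RT with compound (up to 57.5 uM final), then substrate plus GAPDH/TPI/NAD/arsenate coupling system with diaphorase/resazurin was added; resorufin fluorescence (525/598 nm) was read after 20 min.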
RE007 growth inh – less growth of the S. pombe RE007 Vpr strain | AID 651644 | 360,000 tested, 0.21% active | Potency, µM (series often up to 92.2 µM), inactives show at the top dose activity change, negative = less growth, hits mostly inhibitors | S. pombe RE007 Vpr strain, BacTiter-Glo ATP luminescence, 24 h; active means well fitted falling curve with a large enough effect; inconclusive means small, poorly fitted or top-dose-only effect; inactive means no such curve, though single readings can be large or run the other way; further: potency means the concentration at half of the fitted maximal effect; on the % scale 0 is the no-effect control and ±100 the full control effect; nearly all actives have a fitted effect of over 50% in size
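Fission yeast strain RE007, carrying one chromosomally integrated HIV-1 vpr copy, was seeded at OD 0.01 in PMG+AL medium with 23 nL pinned compound. After 24 h at 30 °C and 99% humidity, viability was read by BacTiter-Glo luminescence.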
Shiga toxin inh – inhibitors of Shiga toxin in Vero cells; Vero cells, Shiga toxin protein synthesis inhibition reporter; inhibition, % at 38.7 µM; 290,000 tested, 9.2% active; AID 2315; in the data active means inhibition mostly above about 28%, no sharp cut-off; inactive means mostly below about 43%; further: 0% is about no effect
CHX counter – counter-screen hit for Shiga toxin inhibitors, cycloheximide. 300,000 tested, 12% active. AID 2314. max response, %. cell reporter, cycloheximide protein synthesis inhibition counterscreen; in the data active means max response mostly above about 13%, no sharp cut-off; inactive means mostly below about 14%; further: read at 38.3 µM for the half of the compounds with a filed dose; 0% is about no effect
Tb PYK inh – blocks Trypanosoma brucei pyruvate kinase; Q57TT1; TbPYK enzyme, Kinase-Glo Plus ATP luminescence, 45 min; Potency, µM (series often up to 76.8 µM), for the others: top-dose activity, negative = inhibition, most hits filed as inhibitors; 410,000 tested, 0.12% active; further: potency means the concentration at half of the fitted maximal effect; on the % scale 0 is the no-effect control and ±100 the full control effect; nearly all actives have a fitted effect of over 50% in size
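T. brucei PYK with substrate was exposed to pin-transferred compounds across a concentration series, then started with 130 uM ADP (final). After 45 min at room temperature, Kinase-Glo Plus luminescence was read, normalized and curve-fitted.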
Numbers without * were called inactive; i = inactive; ? = inconclusive; · = no result shown; + = active, no number; [ ] = another dose, or the depositor's remark. Only a selection was taken, and hits are over-represented in it overall. Unless noted, the call rests on the fitted dose curve; in most records, active means well fitted curve in the direction sought with a large enough effect; inconclusive means small, poorly fitted or top-dose-only effect, or another doubt; inactive means no such curve, though single readings can be large; an effect the other way counts as inactive or inconclusive.

SMILES	LmPK inhibitor	FBPA Giardia inh	RE007 growth inh	Shiga toxin inh	CHX counter	Tb PYK inh
Cc1cc(NC(=O)c2ccc(N3CCCC3)c([N+](=O)[O-])c2)no1	-2%	1%	-10%	23	20*	-7%
O=C(CCN1C(=O)C2C3C=CC(C3)C2C1=O)NCCc1ccccc1Cl (configuration not stated)	-3%	5%	-8%	28*	14*	-6%
COc1ccc(-n2cc(-c3ccccc3)[nH]c2=S)cc1	?	2%	15%	13	12	?
COc1ccc(S(=O)(=O)Nc2c(C)cccc2C)cc1-n1cnnn1	3%	7%	-4%	2	-3	-1%
S=C(NCCSCc1c(Cl)cccc1Cl)Nc1ccccc1	8%	-2%	-27%	12	4	6%
CCCNC(=O)COCc1cc(-c2ccc(F)cc2)on1	·	·	·	·	·	-2%
COc1ccc(CCNC(=O)CCc2cn(Cc3ccc(F)cc3)c3ccccc23)cc1OC	·	·	·	·	·	4%
COc1cccc(CNS(=O)(=O)c2ccc(N3CCCCS3(=O)=O)cc2)c1	·	·	·	·	·	-8%
CC(C)CCn1c(=O)c2cccnc2n(CC(=O)Nc2ccc(F)cc2)c1=O	·	·	·	·	·	2%
O=C1CCNc2cc3ccccc3cc21	-3%	34%	-8%	32	25*	?
O=C(Nc1ccccc1Br)c1cc(=O)c2ccccc2o1	-1%	-13%	7%	99*	23	2%
Cc1cc(C(=O)OCC(=O)Nc2ccc(F)cc2F)c(C)o1	-2%	7%	-7%	14	17*	4%
O=c1[nH]c2cc3c(cc2cc1CN(Cc1ccccc1)Cc1nnnn1Cc1ccco1)OCCO3	2%	?	-21%	48	3	-7%
CC(=O)c1c(C)[nH]c(C(=O)NCC2CCCCC2)c1C	1%	12%	1%	63*	11	32%
COc1ccc(Cl)cc1NC(=O)Nc1ccc(C(=O)N2CCOCC2)cc1	0%	·	-19%	2	2	-8%
Cc1ccccc1CNC(=O)CCC(=O)N1CCSc2ccccc21	·	·	·	·	·	-4%
O=C(NCc1cccs1)c1nn(-c2ccccc2F)nc1CO	·	·	·	·	·	-1%
CCN(CC)S(=O)(=O)c1cccc(C(=O)N/N=C/c2cc(OC)c(O)c(OC)c2)c1	1%	-6%	5%	-4	6	-10%
O=C(Nc1ccccc1-c1nnc(SCc2ccc(Cl)cc2Cl)o1)c1ccccc1	-7%	0%	8%	-13	-3	-6%
O=C(NC1CCSc2ccccc21)c1cccc([N+](=O)[O-])c1 (configuration not stated)	-5%	8%	4%	48*	23	6%
COc1ccc(N/C(C)=C/C(=S)Nc2ccccc2)cc1	0%	?	?	43*	32*	1%
O=C(N/N=C/c1ccccc1OCC(=O)N1CCCC1)C(=O)Nc1ccccc1F	?	9%	3%	+	33*	-11%
Cc1cc(C)cc(NC(=O)[C@H](NC(=O)[C@@H]2Cc3ccccc3CN2)c2ccccc2)c1	3%	·	-19%	13	8	-2%
O=C(Nc1nc2ccc(F)cc2s1)C1CCN(S(=O)(=O)c2cc([N+](=O)[O-])ccc2Cl)CC1	0%	-25%	-17%	52*	34*	3%
CC(=O)n1nc(-c2ccccc2)nc1NCc1cccs1	1%	5%	-16%	30	25*	-4%
SMILES	LmPK inhibitor	FBPA Giardia inh	RE007 growth inh	Shiga toxin inh	CHX counter	Tb PYK inh
COc1ccc(C2(c3ccc(OC)cc3)NC(=O)N(CC(=O)N(C)c3ccccc3)C2=O)cc1	-8%	·	6%	72*	51*	2%
O=C(CCC(=O)N1CCN(c2ccc(F)cc2)CC1)N1CCN(c2ccc(F)cc2)CC1	-3%	12%	-1%	-5	-2	-1%
O=C(CCSc1ccc(Cl)cc1)N1CCN(c2ncccn2)CC1	1%	2%	-17%	38	17*	-11%
Brc1ccc2nc(-c3c[nH]c4ccccc34)cn2c1	-14%	?	-15%	64*	31*	1%
CCCCNC(=O)[C@H](Cc1c[nH]c2ccccc12)NC(=O)c1ccccc1Cl	4%	-3%	4%	11	-1	2%
Cn1cc(S(=O)(=O)N2CCCCCC2)cc1C(=O)N1CCN(c2cccc(Cl)c2)CC1	·	·	·	·	·	-11%
O=C(Nc1ccc2nc(SCC(=O)N3CCOCC3)sc2c1)c1ccccc1Cl	·	·	·	·	·	0%
COc1ccc(C(=O)CCNc2ccc3c(c2)OCCO3)cc1	1%	3%	?	59*	27	-20%
CCOc1ccc(S(=O)(=O)N(CC(=O)NCCSc2ccccc2)c2ccccc2)cc1	·	·	·	·	·	2%
COc1cccc(CSc2nc3cc(C(=O)NC4CCCC4)ccc3c(=O)n2Cc2ccccc2)c1	·	·	·	·	·	0%
O=C(Nc1nc2c(s1)CCCC2)c1ccc(N2C(=O)CCC2=O)cc1	-4%	·	-5%	72*	38*	-5%
COCCCOc1cc(C[C@@H](C[C@H](N)[C@@H](O)C[C@H](C(=O)NCC(C)(C)C(N)=O)C(C)C)C(C)C)ccc1OC	·	·	·	·	·	0%
CC(=O)Nc1ccc(NC(=O)[C@@H](NC(=O)N2C[C@H]3C[C@@H](C2)c2cccc(=O)n2C3)C(C)C)cc1	-5%	10%	-2%	-2	-3	0%
Cc1ccc2oc(C(=O)Nc3ccc(S(=O)(=O)Nc4nccc(C)n4)cc3)cc(=O)c2c1	·	·	·	·	·	-1%
Clc1ccc(-c2nnc(SCc3nc4ccccc4[nH]3)o2)c(Cl)c1	-3%	3%	3%	32	17*	3%
Cc1ccc(Nc2nnc(SCC(=O)NCCN3C(=O)CSC3=O)s2)cc1C	?	-5%	-13%	+	15*	0%
Cc1ccc2nc(N(Cc3cccnc3)C(=O)c3ccco3)sc2c1	·	·	·	·	·	-7%
O=C(COC(=O)CNS(=O)(=O)c1ccc2ccccc2c1)Nc1ccc2c(c1)OCO2	5%	-2%	4%	-9	-3	-7%
O=c1c2ccccc2cnn1-c1ccc(Cl)nn1	-5%	0%	37%	42*	18*	5%
COc1ccccc1-c1cc2ccccc2[nH]1	1%	-1%	-29%	69*	38*	1%
COc1ccc(CCNC(=O)C2=COCCO2)cc1	0%	4%	-9%	66*	24*	3%
Cc1ccc(NC(=S)N2CCCC(O)C2)cc1 (configuration not stated)	2%	-4%	-4%	69*	20*	0%
